Data reported in the supplement of paper PMC11732987, “Enantioselective OTUD7B fragment discovery through chemoproteomics screening and high-throughput optimisation” (Communications Chemistry, 2025).

Key:
Assay in all cases: log2 ratio of Biotin-Ahx-Ub-VS probe labelling (fragment/DMSO); higher = less target engagement (more negative = stronger competition), active = hit call of the paper (q ≤ 0.05, log2 ratio ≤ -1)
Conditions in all cases: compound concentration: 200 uM; treatment time: 3 h
[1] = biological target: USP34 (UniProt Q70CQ2)
In short: (§1)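 Fragment (200 µM) or vehicle was incubated for 3 h with triplicate HEK293T lysate samples of 495 µg, which were then treated with Biotin-Ahx-Ub-VS at 0.5 µM final for 1 h. Labelled DUBs were enriched on NeutrAvidin, digested with LysC and trypsin, and analysed by diaPASEF LC-MS/MS. Values are average log2 fragment/vehicle ratios from an unpaired t-test on global-median-normalised Spectronaut label-free quantities, using proteins with ≥2 unique peptides.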

[2] = biological target: T1, USP36 (UniProt Q9P275)
T1 sequence (whole entry): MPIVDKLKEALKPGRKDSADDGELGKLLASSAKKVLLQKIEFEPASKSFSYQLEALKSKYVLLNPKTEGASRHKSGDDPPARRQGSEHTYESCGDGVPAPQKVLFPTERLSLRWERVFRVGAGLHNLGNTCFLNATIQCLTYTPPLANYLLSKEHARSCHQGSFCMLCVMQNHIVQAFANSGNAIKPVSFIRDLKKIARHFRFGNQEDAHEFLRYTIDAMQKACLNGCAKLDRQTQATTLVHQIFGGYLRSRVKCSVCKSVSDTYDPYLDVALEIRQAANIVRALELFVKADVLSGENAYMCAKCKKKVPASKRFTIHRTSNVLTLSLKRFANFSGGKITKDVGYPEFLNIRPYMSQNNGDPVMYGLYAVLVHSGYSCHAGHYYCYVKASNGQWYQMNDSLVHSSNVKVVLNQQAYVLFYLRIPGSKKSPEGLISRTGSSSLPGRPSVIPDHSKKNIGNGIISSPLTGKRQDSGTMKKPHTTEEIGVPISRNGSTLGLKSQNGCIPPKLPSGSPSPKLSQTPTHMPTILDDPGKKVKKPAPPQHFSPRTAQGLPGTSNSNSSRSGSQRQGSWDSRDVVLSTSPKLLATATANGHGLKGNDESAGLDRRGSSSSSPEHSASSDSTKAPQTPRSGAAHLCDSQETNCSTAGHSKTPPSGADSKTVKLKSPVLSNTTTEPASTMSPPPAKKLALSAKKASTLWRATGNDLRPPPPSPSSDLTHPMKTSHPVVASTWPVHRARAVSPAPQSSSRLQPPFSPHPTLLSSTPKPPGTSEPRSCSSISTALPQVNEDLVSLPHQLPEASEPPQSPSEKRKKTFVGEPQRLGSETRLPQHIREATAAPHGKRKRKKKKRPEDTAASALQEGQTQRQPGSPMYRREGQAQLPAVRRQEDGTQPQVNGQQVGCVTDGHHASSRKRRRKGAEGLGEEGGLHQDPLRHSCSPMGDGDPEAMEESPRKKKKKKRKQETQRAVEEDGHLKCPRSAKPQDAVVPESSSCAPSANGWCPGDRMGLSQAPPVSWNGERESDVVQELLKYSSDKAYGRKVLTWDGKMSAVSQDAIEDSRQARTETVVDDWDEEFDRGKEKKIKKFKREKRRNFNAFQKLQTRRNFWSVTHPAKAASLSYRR
In short: as §1

[3] = biological target: T2, USP38 (UniProt Q8NB14)
T2 sequence (whole entry): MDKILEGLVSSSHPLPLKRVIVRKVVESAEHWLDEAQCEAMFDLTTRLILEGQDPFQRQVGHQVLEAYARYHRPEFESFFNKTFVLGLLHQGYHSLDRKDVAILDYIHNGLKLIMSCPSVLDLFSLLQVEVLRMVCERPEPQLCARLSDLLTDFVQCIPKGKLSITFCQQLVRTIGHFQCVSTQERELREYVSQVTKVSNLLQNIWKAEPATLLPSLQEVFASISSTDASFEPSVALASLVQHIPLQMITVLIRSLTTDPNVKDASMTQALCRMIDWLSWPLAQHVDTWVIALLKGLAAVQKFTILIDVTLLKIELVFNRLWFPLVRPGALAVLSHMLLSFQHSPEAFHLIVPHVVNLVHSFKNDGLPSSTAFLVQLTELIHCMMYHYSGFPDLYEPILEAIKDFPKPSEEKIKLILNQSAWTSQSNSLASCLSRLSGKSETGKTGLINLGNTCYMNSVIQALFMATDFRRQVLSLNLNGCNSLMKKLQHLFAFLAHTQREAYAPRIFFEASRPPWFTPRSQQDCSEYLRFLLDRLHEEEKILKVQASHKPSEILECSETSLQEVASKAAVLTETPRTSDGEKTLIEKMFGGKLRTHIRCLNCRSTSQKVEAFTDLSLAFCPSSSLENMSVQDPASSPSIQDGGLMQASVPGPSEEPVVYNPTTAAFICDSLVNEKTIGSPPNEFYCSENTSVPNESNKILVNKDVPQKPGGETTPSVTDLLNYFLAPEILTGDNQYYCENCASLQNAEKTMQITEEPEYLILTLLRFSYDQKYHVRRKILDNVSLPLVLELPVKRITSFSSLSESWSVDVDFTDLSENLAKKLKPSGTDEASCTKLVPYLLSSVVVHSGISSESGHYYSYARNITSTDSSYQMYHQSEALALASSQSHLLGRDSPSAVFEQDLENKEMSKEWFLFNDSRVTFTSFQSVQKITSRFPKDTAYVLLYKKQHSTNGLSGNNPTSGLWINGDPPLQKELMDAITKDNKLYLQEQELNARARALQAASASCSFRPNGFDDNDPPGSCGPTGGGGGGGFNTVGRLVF
In short: as §1

[4] = biological target: T3, USP39 (UniProt Q53GS9)
T3 sequence (whole entry): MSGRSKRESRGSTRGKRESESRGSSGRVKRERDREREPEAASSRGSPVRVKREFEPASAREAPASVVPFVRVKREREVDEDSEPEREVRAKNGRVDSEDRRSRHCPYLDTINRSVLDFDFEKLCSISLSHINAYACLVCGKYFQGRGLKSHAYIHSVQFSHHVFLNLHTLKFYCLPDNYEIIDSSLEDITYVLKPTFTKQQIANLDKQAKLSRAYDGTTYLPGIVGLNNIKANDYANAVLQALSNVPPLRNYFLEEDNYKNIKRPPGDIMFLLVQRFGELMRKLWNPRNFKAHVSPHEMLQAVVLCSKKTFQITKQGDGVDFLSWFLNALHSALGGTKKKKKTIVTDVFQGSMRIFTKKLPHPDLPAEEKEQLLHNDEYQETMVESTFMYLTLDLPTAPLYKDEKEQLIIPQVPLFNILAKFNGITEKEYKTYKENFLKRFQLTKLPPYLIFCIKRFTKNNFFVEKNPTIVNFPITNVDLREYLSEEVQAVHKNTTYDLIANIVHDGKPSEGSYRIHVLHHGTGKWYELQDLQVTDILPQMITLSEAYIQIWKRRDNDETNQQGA
In short: as §1

[5] = biological target: T4, USP4 (UniProt Q13107)
T4 sequence (whole entry): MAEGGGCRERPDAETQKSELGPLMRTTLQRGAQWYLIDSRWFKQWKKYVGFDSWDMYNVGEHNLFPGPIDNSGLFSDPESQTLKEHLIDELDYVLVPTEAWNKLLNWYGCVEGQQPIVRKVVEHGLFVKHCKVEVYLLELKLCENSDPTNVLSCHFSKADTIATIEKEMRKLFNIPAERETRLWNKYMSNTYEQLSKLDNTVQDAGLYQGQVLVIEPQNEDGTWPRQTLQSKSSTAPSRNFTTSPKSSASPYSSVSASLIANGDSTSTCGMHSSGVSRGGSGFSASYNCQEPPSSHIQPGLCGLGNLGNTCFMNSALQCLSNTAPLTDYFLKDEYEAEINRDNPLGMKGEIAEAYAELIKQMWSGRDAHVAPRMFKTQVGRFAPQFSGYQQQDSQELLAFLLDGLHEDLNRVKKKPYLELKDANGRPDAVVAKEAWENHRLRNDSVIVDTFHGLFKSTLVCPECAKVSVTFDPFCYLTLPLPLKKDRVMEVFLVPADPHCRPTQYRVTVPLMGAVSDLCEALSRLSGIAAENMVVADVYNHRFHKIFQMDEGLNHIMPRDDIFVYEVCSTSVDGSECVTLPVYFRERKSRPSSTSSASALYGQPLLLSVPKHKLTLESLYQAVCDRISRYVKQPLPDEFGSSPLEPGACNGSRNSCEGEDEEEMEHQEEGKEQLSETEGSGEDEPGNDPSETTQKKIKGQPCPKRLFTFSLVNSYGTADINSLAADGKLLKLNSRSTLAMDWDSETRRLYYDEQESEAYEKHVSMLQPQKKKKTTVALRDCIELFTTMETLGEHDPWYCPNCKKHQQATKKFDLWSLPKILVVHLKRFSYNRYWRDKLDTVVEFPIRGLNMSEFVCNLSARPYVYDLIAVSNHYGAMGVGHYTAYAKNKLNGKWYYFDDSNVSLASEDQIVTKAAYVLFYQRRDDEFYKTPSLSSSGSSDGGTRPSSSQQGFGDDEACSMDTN
In short: as §1

Measured: log2 ratio of Biotin-Ahx-Ub-VS probe labelling

USP34, sequence (Q70CQ2 whole entry, the tested form may be a part): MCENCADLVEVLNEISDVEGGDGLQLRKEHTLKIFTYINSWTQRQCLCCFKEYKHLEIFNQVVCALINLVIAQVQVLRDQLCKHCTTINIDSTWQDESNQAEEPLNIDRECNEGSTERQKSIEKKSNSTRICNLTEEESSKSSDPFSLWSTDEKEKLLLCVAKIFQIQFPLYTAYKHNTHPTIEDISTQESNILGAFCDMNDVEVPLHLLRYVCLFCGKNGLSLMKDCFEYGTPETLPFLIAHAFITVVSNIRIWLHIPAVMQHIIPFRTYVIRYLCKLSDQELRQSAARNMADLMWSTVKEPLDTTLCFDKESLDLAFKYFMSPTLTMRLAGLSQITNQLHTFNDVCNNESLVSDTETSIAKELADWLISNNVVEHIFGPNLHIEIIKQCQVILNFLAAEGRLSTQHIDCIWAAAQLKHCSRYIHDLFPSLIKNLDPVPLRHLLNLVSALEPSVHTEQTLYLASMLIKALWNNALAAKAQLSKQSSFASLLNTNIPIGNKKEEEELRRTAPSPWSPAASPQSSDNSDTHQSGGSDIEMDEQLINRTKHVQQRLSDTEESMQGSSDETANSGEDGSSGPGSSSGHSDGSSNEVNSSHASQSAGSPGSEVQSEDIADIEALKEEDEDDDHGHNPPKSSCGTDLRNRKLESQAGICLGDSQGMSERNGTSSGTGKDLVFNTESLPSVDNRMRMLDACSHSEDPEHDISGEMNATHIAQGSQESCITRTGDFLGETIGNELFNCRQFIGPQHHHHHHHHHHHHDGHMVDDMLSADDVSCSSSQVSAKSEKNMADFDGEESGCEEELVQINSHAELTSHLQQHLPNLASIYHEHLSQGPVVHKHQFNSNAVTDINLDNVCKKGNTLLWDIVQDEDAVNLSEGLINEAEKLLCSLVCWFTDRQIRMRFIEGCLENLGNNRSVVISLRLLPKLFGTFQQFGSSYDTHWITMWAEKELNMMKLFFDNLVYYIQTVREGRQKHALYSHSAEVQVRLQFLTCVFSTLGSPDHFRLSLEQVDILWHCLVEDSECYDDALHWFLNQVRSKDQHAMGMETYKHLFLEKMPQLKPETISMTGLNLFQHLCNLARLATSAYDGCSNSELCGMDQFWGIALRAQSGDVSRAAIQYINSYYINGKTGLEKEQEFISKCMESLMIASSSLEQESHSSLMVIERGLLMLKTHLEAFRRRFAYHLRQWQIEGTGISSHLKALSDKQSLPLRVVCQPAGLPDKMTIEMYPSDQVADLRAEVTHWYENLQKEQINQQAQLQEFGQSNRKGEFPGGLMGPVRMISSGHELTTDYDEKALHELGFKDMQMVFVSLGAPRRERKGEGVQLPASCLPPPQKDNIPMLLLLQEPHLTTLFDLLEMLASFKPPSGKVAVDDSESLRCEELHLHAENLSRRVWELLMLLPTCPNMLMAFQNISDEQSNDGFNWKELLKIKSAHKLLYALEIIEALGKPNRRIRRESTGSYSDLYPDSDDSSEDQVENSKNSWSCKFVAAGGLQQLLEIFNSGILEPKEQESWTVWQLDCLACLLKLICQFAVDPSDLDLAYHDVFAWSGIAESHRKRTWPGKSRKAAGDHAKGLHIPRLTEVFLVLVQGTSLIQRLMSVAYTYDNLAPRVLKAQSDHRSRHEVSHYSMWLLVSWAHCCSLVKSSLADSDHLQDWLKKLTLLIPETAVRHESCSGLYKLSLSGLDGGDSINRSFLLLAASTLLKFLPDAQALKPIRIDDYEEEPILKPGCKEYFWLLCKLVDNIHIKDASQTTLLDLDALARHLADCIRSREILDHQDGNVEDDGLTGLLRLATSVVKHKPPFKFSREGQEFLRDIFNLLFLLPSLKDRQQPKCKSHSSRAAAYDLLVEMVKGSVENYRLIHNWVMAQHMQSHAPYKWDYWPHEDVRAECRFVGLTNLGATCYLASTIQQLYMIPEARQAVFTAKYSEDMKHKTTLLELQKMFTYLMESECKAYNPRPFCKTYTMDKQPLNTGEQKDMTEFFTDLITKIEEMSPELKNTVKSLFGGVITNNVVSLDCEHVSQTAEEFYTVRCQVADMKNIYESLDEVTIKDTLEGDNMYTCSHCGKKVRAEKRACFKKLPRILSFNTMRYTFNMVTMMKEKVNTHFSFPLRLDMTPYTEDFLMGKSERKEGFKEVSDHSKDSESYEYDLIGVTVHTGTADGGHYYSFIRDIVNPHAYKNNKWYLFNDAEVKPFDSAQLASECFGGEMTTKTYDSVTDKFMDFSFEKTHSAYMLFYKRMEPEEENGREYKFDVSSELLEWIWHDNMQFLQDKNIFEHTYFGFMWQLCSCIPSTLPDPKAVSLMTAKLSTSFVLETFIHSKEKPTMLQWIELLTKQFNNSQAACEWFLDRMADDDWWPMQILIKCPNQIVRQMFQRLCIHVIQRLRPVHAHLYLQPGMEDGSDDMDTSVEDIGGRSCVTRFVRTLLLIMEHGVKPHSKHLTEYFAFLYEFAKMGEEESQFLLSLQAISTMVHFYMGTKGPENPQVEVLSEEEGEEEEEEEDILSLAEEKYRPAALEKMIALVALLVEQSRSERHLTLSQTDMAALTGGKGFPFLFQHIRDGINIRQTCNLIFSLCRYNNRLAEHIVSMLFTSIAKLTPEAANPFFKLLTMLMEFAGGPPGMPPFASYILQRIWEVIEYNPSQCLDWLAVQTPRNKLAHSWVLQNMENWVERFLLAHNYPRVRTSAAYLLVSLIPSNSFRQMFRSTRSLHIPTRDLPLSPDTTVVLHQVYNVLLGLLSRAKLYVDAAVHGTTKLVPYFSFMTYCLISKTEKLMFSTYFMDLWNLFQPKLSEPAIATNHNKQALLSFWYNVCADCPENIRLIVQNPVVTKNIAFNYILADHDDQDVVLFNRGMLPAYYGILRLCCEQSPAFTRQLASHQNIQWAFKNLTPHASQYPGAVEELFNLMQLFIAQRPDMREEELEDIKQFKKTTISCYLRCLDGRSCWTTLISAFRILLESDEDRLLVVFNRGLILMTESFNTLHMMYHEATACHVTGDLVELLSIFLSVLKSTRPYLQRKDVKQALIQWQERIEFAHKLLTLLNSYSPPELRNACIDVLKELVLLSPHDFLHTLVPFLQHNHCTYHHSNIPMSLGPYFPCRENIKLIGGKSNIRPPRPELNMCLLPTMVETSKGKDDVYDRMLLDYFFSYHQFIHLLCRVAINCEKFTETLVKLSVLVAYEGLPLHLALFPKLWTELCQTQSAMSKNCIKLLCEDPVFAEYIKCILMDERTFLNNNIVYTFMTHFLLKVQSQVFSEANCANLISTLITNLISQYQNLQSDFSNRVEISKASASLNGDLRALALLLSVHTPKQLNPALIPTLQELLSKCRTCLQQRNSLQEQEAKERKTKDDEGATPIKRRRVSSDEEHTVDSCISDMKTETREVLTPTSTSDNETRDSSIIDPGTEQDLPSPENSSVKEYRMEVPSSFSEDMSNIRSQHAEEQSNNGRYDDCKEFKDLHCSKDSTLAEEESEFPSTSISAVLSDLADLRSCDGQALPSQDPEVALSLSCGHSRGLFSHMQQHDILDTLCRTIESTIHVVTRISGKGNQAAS

CC(NC(=O)CCl)c1csc(-c2ccccc2)n1.Cl (stereo not given)
inactive: [1] -0.477 | [2] -0.276 | [3] -0.266 | [4] 0.0283 | [5] -0.166
